From PubChem BioAssay
Shown are actives, neighbours in structure and some others; about 2.6% of the full set was active somewhere.
ABHD5 PLIN5 PPI = inhibitors of human ABHD5-perilipin-5 interaction; Q00G26+Q8WTS1; Split G. princeps luciferase complementation, luminescence, 4 h; inhibition, % at 4 µM; 360,000 tested, 0.78% active; AID 602281;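 active means inhibition above the mean inhibition across every tested compound plus 3 SD, cut at about 22% in these data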;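 further: 0% = DMSO only wells and the 100% control is not disclosed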
PfM18AAP inh = blocks P. falciparum M18 aspartyl aminopeptidase; inhibition, % at 7.35 µM; AID 1822; recombinant PfM18AAP, H-Glu-NHMec fluorogenic cleavage; 290,000 tested, 1.2% active;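 active means inhibition above the campaign mean inhibition over all tested compounds plus 3 SD, cut at about 28% in these data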;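 further: 0% = plate median of test compound wells and 100% = 2 mM ZnCl2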
Rce1 inh = blocks yeast Ras-converting enzyme; Q03530; yeast membranes, quenched prenylated peptide cleavage fluorescence; calls only; 290,000 tested, 0.27% active;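 active means fall in fluorescence gain of 50% or more versus controls, with final raw signal at or below 3038400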;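 further: plate controls were neutral control wells for no effect and wells lacking membranes for full effect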
Granule exo inh = blocks lytic granule exocytosis; AID 651702; TALL-104 LAMP-1 surface exposure, flow cytometry; cells stimulated with thapsigargin and PMA; inhibition, % at 10 µM; 360,000 tested, 0.66% active;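 active means inhibition above about 55%, limit read from the data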
Platelet DG rel = modulates dense granule release in human platelets | human platelet-rich plasma, SFLLRN dense granule ATP release, luminescence | inhibition, %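 (compounds screened at 7.5 µM in platelet-rich plasma)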 | 300,000 tested, 0.22% active | AID 1663;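 active means mean replicate score, as percent of positive control, at or above 50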
* hit, by the source's call; ! = not confirmed by another sample.

Screening COc1ccc(OC)c(S(=O)(=O)Oc2ccc(N)c3ccccc23)c1 returned ABHD5 PLIN5 PPI -14.7, Rce1 inh inactive, Granule exo inh 75.3* and Platelet DG rel 8.0.
Screening O=C(NCc1n[nH]c(=S)n1-c1ccc(F)cc1)c1ccc(S(=O)(=O)N2CCOCC2)cc1 returned ABHD5 PLIN5 PPI -8.6, PfM18AAP inh 28.1*, Rce1 inh inactive, Granule exo inh -1.8 and Platelet DG rel 2.2.
`CC(C)CCNC(=O)CCCn1c(=O)[nH]c2ccc(Br)cc2c1=O` gave ABHD5 PLIN5 PPI -1.1, PfM18AAP inh 3.6, Rce1 inh inactive, Granule exo inh -2.3 and Platelet DG rel -2.7.
COC(=O)c1ccc(CN2CCN(CCC(C)C)C(CCO)C2)cc1 (configuration not stated) was read as ABHD5 PLIN5 PPI 2.1, PfM18AAP inh -5.4, Granule exo inh -1.9 and Platelet DG rel 11.2.
`Cc1nc2ccccc2nc(C)c1=NOCC(=O)N(c1ccccc1)C(C)C` gave ABHD5 PLIN5 PPI 4.0, PfM18AAP inh -3.0, Rce1 inh inactive, Granule exo inh -0.9 and Platelet DG rel -2.7.
For CCS(=O)(=O)Nc1c(C(=O)O)[nH]c2ccccc12 the results were ABHD5 PLIN5 PPI -4.6, PfM18AAP inh -7.9, Rce1 inh active, Granule exo inh -1.3 and Platelet DG rel 7.3.
For CCOC(=O)CNC(=S)N1CCn2c(nc3ccccc32)C1 the results were ABHD5 PLIN5 PPI 4.0, PfM18AAP inh -1.7, Rce1 inh inactive, Granule exo inh -1.7 and Platelet DG rel 2.3.
O=C(O)c1ccc(S(=O)(=O)c2ccccc2C(=O)O)c([N+](=O)[O-])c1 was read as ABHD5 PLIN5 PPI 3.3, PfM18AAP inh 13.3, Rce1 inh inactive, Granule exo inh -6.2 and Platelet DG rel 15.5.
COc1ccc2oc(=O)c(-c3cn4ccc(C)cc4n3)cc2c1 was read as ABHD5 PLIN5 PPI -2.3, PfM18AAP inh -7.4, Rce1 inh inactive, Granule exo inh -0.7 and Platelet DG rel 0.0.
`O=C(NNC(=O)c1cc2ccccc2cc1O)NC1CCCCC1` gave ABHD5 PLIN5 PPI -5.2, PfM18AAP inh 28.9*, Rce1 inh inactive, Granule exo inh 2.7 and Platelet DG rel 0.2.
Cc1ccc(S(=O)(=O)N2CCN(C(=O)CSc3nc4ccccc4o3)C2)cc1 was read as ABHD5 PLIN5 PPI -3.2, PfM18AAP inh 4.9, Rce1 inh inactive, Granule exo inh -5.7 and Platelet DG rel -10.4.
COc1ccc(S(=O)(=O)n2nc(-n3c(C)ccc3C)c3c(F)cccc32)cc1OC was read as ABHD5 PLIN5 PPI 6.2, PfM18AAP inh -1.1, Rce1 inh inactive, Granule exo inh -3.9 and Platelet DG rel 6.3.
For CC(C)N1CCN(S(=O)(=O)c2ccc3ccccc3c2)CC1 the results were ABHD5 PLIN5 PPI -5.1, PfM18AAP inh 0.2, Rce1 inh active, Granule exo inh 1.2 and Platelet DG rel 5.0.
Cc1ccc(C(=O)OCCN(C)Cc2ccccc2)cc1 was read as ABHD5 PLIN5 PPI -0.1, PfM18AAP inh -2.3, Rce1 inh inactive, Granule exo inh 0.9 and Platelet DG rel -3.4.
For CC1(C)CC(=O)C2=C(C1)NC(=S)C(C#N)C21CCCCC1 (configuration not stated) the results were ABHD5 PLIN5 PPI -16.6, PfM18AAP inh 28.9*, Rce1 inh inactive, Granule exo inh 24.1 and Platelet DG rel 14.3.
Screening Clc1ccc2c(N/N=C/c3ccccc3Br)ccnc2c1 returned ABHD5 PLIN5 PPI 0.8, PfM18AAP inh -2.1, Rce1 inh inactive, Granule exo inh 92.5* and Platelet DG rel -10.6.
Screening CCCOC(=O)c1ccc(Oc2c(-c3ccc(O)cc3O)n[nH]c2C)cc1 returned ABHD5 PLIN5 PPI 3.4, PfM18AAP inh 5.9, Rce1 inh inactive, Granule exo inh 0.9 and Platelet DG rel -3.5.
Screening O=C(c1ccc2c3n(nc2c1)-c1ccccc1CO3)N1CCOCC1 returned ABHD5 PLIN5 PPI 2.8, Rce1 inh inactive, Granule exo inh -4.7 and Platelet DG rel 51.2*.
Cc1ccc2c(c1)Sc1c(ccc3ccccc13)N2 was read as ABHD5 PLIN5 PPI -3.9, PfM18AAP inh 28.3*, Rce1 inh inactive, Granule exo inh -4.3 and Platelet DG rel 2.4.
COc1c[nH]n(-c2ccccc2)c(=O)c1=O was read as ABHD5 PLIN5 PPI 2.2, Rce1 inh inactive, Granule exo inh 0.6 and Platelet DG rel 1.7.
Screening COc1ccccc1OCC(=O)NNc1c2ccccc2nc2ccccc12 returned ABHD5 PLIN5 PPI 0.8, PfM18AAP inh 8.4, Rce1 inh inactive, Granule exo inh 58.6* and Platelet DG rel -3.2.
For Cc1nc2ccc(NC(=O)[C@@H](NC(=O)c3c(F)cccc3F)C(C)C)cc2s1 the results were ABHD5 PLIN5 PPI -2.3 and Granule exo inh -2.9.
CC(=O)c1sc(C(=O)O)c(-c2ccco2)c1-c1ccco1 was read as ABHD5 PLIN5 PPI 13.5, PfM18AAP inh 30.3*, Granule exo inh -0.5 and Platelet DG rel -4.9.
Screening Cc1ccnc(SCc2cn3c(C)cc(C)nc3n2)n1 returned ABHD5 PLIN5 PPI -0.1, PfM18AAP inh -0.3, Rce1 inh active, Granule exo inh 11.0 and Platelet DG rel -15.0.
Screening CCCC[C@@H]1Cc2[nH][nH]c(=O)c2[C@H](c2ccc(C(C)C)cc2)O1 returned ABHD5 PLIN5 PPI 23.2* and Granule exo inh 2.8.
For NC(N)=NC(=O)c1nc(Cl)c(N)nc1N the results were ABHD5 PLIN5 PPI -8.1, PfM18AAP inh -2.5, Rce1 inh active!, Granule exo inh -1.6 and Platelet DG rel 0.2.
O=C(c1ccco1)N1CCN(C(=O)c2ccco2)CC1 was read as ABHD5 PLIN5 PPI -6.8 and Granule exo inh -9.3.
Screening O=C(Cn1cnc2ccccc21)N/N=C/c1cccs1 returned ABHD5 PLIN5 PPI -3.1, PfM18AAP inh 4.0, Rce1 inh inactive, Granule exo inh -3.7 and Platelet DG rel -10.2.
COc1ccc2c(c1)CC=C1C2CCC2(C)C(=O)C(=NO)CC12 (configuration not stated) was read as ABHD5 PLIN5 PPI -9.0 and Granule exo inh 91.0*.
`CN(C(=O)c1cccc(NC(=O)Cc2ccc(NC(=O)C3CCN(C(=O)C4CC4)CC3)cc2)c1)C1CCCC1` gave ABHD5 PLIN5 PPI 8.8 and Granule exo inh 0.4.
CC1=C(C(=O)N(C)C)CC(CC(=O)NCc2ccco2)C(=O)N1CCC1=CCCCC1 (configuration not stated) was read as ABHD5 PLIN5 PPI -4.9 and Granule exo inh -1.8.
COc1ccc(C2c3c(ncn(CCN4CCOCC4)c3=N)Oc3ccc4ccccc4c32)cc1 (configuration not stated) was read as ABHD5 PLIN5 PPI 13.9, PfM18AAP inh -8.2, Rce1 inh active, Granule exo inh 23.7 and Platelet DG rel 1.0.
For CN(CC(=O)Nc1ccccc1C(F)(F)F)Cc1c(O)ccc2ccccc12 the results were ABHD5 PLIN5 PPI 10.2, PfM18AAP inh 6.1, Rce1 inh inactive, Granule exo inh 16.1 and Platelet DG rel 2.7.
